For experiment [1], the system named is Wnt5a (protein binding on small-molecule microarray). Briefly: Wnt5a binders on small-molecule microarray, primary screen, biophysical, 635/667 nm fluorescence (AID 1142).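 Note: fluorescence read at 667 nm with signal to noise per printed feature.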 The following applies: 635 nm fluorescence, higher = more signal.
The nature of experiment [2]: cell viability in Huh7 cells, primary screen, cytotoxicity control for HCV replication inhibitor project, CellTiter-Glo luminescence, basal, 48 h (AID 1143).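 Note: Huh7 hepatoma cells carrying a hepatitis C replication reporter with no stimulus; test concentration not given here.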 The conditions noted are these: Huh7 HCV replicon, CellTiter-Glo luminescence, 48 h, higher = more signal, called active from +8 up or from −8 down unless noted.
Experiment [3] in a line: P. aeruginosa biofilm formation inhibitors, primary screen, PAO1 strain, BacTiter-Glo luminescence, LB-PBS (AID 1144). The following applies: 12 h, higher = more signal.
Experiment [4] in a line: CREB reporter modulators without forskolin, primary screen, cell-based, PC12, CRE-LacZ reporter, unstimulated (AID 1145). The conditions noted are these: no forskolin, luminescence, 4.5 h; higher = more signal, called active from +8 up or from −8 down unless noted.
Experiment [5] is described as follows: CREB reporter modulators under forskolin, primary screen, cell-based, PC12, CRE-LacZ reporter, forskolin-stimulated (AID 1146).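 Note: PC12 cells with 6xCRE LacZ reporter stimulated by forskolin 10 µM; beta-galactosidase reporter signal reflecting CREB driven transcription.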 The conditions noted are these: luminescence, 4.5 h; higher = more signal, called active from +8 up or from −8 down unless noted.
The target of experiment [6] is Streptavidin (Streptomyces avidinii) (UniProt P22629). Briefly: streptavidin binders on small-molecule microarray, primary screen, artefact control for SMM compound annotation, biophysical, 635/667 nm fluorescence (AID 1147).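 Note: signal reflects streptavidin binding to arrayed compounds as a control protein.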 The conditions noted are these: streptavidin binding, higher = more signal.
Sequence of Streptavidin (Streptomyces avidinii) (P22629 whole entry, looked up): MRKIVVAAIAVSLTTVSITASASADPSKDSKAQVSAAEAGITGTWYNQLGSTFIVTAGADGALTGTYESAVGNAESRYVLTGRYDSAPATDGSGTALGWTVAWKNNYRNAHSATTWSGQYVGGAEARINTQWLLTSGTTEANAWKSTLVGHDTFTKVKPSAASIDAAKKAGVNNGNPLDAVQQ
Experiment [7] can be described thus: small-molecule binders of probe aInhba, primary screen, biochemical, small-molecule microarray, 635/667 nm fluorescence (AID 1148).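 Note: score merges 667nm spot fluorescence with signal-to-noise for antibody binding to printed compounds.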 The following applies: higher = more signal; small-molecule microarray, probe aInhba, fluorescence unless noted.
Experiment [8] deals with Torsin-1A (Homo sapiens) (UniProt O14656). Briefly: torsin A binders from cell lysate, primary screen, small-molecule microarray, wild-type, 635/667 nm (AID 1149). The following applies: COS7 hTOR1A-WT lysate, 635 nm fluorescence, higher = more signal.
Sequence of Torsin-1A (Homo sapiens) (O14656 whole entry, looked up): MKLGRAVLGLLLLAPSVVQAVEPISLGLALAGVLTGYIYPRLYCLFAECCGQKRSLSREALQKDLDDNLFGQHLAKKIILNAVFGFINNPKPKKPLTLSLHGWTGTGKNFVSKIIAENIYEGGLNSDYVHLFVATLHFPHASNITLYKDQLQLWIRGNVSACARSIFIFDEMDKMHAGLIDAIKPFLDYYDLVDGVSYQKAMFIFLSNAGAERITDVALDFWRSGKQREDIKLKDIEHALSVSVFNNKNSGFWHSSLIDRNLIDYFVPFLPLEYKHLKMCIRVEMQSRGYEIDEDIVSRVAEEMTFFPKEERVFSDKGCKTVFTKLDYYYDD
The target is the same in experiment [9]. In words: small-molecule binders of mutant TOR1A in lysate, primary screen, cell lysate, small-molecule microarray, COS7 lysate, 635/667 nm fluorescence (AID 1150).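 Note: score pools 667 nm emission and signal to noise measuring lysate protein binding.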 The conditions noted are these: COS7 hTOR1A mutant lysate, 635 nm fluorescence, higher = more signal.
The subject of experiment [10] is Sonic hedgehog protein (Shh). In words: small-molecule binders of Shh protein, primary screen, biochemical, small-molecule microarray, 635/667 nm fluorescence (AID 1151).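 Note: Shh protein binding to compounds spotted on small-molecule microarray slides; score combines spot fluorescence intensity with signal-to-noise across triplicate slides.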 The following applies: small-molecule microarray binding, 635 nm fluorescence; higher = more signal.
Experiment [11] can be described thus: E. coli DRC41 culture turbidity changes, primary screen, E. coli filamentation inducer project, strain DRC41, OD650, 48 h (AID 1152).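 Note: E. coli MC1000 strain DRC41 lacking acrAB efflux pump and sulA.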 The following applies: E. coli DRC41 (acrAB sulA); higher = more signal, called active from +8 up or from −8 down unless noted.
Experiment [12] is described as follows: small-molecule binders of probe aLefty1, primary screen, biochemical, small-molecule microarray, 635/667 nm fluorescence (AID 1153).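 Note: score merges spot fluorescence with signal-to-noise ratio from the scanned slide images.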 The following applies: higher = more signal; small-molecule microarray, probe aLefty1, fluorescence unless noted.
Experiment [13] can be described thus: PSAC antagonists in infected red cells, primary screen, cell-based, P. falciparum Indochina, OD700, 1 h (AID 1154). The conditions noted are these: P. falciparum Indochina infected RBC osmotic lysis; higher = more signal, called active from +8 up or from −8 down unless noted.
The nature of experiment [14]: PSAC antagonists in infected red cells, primary screen, cell-based, P. falciparum Indochina, OD700, 2 h (AID 1155).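 Note: lysis reports solute entry through the parasite surface anion channel PSAC; channel blockers reduce lysis of infected cells.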 The following applies: P. falciparum Indochina infected erythrocytes, osmotic lysis OD700; higher = more signal, called active from +8 up or from −8 down unless noted.
A short description of experiment [15]: osmotic lysis modulators in infected erythrocytes, primary screen, PSAC antagonist project, cell-based, P. falciparum Indochina, OD700, 3 h (AID 1156). The following applies: higher = more signal, called active from +8 up or from −8 down unless noted.
A short description of experiment [16]: PSAC antagonists in infected red cells, primary screen, cell-based, P. falciparum Indochina, OD700, 18 h (AID 1157). The following applies: P. falciparum Indochina infected erythrocytes, osmotic lysis OD700, 18 h; higher = more signal, called active from +8 up or from −8 down unless noted.
A short description of experiment [17]: modulators of S6 phosphorylation in cells, primary screen, cell-based, A549, cytoblot, luminescence, serum-stimulated (AID 1158).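 Note: serum-stimulated A549 lung adenocarcinoma cells; signal is phosphorylated S6 detected by cytoblot immunostaining with HRP secondary.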 The conditions noted are these: A549 phospho-S6 cytoblot, 5 h, higher = more signal.
The target in experiment [18] is NADPH oxidase 2 (Homo sapiens) (UniProt P04839). In words: NOX2-dependent H2O2 signal modulators, primary screen, NOX inhibitor project, cell-based, HEK293-NOX2, PMA-stimulated, Amplex Red fluorescence (AID 1159). Note: test concentration not given here. The conditions noted are these: 45 min; higher = more signal, called active from +8 up or from −8 down unless noted.
Sequence of NADPH oxidase 2 (Homo sapiens) (P04839 whole entry, looked up): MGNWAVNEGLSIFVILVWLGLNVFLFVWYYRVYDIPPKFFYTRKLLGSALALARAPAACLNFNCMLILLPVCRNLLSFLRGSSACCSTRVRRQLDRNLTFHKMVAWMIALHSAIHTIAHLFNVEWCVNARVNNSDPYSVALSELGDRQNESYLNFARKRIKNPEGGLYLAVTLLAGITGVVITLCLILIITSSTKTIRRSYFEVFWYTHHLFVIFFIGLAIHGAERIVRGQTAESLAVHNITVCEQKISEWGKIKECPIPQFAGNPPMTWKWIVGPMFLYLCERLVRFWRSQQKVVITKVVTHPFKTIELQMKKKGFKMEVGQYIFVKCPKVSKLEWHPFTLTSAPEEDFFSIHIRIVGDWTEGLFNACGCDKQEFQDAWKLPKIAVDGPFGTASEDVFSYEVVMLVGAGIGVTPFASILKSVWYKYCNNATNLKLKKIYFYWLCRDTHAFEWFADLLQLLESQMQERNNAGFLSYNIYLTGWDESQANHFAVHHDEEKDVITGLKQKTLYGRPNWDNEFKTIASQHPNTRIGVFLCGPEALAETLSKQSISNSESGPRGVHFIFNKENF
The target of experiment [19] is NADPH oxidase 4 (Homo sapiens) (UniProt Q9NPH5). In words: NOX4-dependent H2O2 signal modulators, primary screen, NOX inhibitor project, cell-based, HEK293-NOX4, tetracycline-induced, Amplex Red fluorescence (AID 1160). The following applies: 45 min; higher = more signal, called active from +8 up or from −8 down unless noted.
Sequence of NADPH oxidase 4 (Homo sapiens) (Q9NPH5 whole entry, looked up): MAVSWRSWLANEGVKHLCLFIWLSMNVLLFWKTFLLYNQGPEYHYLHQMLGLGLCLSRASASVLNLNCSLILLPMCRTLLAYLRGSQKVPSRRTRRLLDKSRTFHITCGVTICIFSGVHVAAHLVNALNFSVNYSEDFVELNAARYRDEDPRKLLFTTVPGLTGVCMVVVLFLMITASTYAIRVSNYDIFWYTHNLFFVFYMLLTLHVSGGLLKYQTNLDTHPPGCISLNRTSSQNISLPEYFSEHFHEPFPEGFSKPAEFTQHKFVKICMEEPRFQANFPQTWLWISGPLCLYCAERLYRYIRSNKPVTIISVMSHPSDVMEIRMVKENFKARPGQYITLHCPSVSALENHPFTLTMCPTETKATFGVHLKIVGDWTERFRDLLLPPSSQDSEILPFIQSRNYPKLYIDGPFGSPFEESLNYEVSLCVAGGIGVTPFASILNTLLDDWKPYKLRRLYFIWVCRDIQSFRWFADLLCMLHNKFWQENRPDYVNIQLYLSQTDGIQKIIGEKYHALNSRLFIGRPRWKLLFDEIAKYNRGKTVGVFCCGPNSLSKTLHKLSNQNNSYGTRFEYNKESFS
For experiment [20], the target named is NADPH oxidase 5 (Homo sapiens) (UniProt Q96PH1). In words: NOX5-dependent H2O2 signal modulators, primary screen, NOX inhibitor project, cell-based, HEK293-NOX5, Amplex Red fluorescence (AID 1161). The conditions noted are these: HEK293-NOX5, ionomycin, 45 min, higher = more signal.
Sequence of NADPH oxidase 5 (Homo sapiens) (Q96PH1 whole entry, looked up): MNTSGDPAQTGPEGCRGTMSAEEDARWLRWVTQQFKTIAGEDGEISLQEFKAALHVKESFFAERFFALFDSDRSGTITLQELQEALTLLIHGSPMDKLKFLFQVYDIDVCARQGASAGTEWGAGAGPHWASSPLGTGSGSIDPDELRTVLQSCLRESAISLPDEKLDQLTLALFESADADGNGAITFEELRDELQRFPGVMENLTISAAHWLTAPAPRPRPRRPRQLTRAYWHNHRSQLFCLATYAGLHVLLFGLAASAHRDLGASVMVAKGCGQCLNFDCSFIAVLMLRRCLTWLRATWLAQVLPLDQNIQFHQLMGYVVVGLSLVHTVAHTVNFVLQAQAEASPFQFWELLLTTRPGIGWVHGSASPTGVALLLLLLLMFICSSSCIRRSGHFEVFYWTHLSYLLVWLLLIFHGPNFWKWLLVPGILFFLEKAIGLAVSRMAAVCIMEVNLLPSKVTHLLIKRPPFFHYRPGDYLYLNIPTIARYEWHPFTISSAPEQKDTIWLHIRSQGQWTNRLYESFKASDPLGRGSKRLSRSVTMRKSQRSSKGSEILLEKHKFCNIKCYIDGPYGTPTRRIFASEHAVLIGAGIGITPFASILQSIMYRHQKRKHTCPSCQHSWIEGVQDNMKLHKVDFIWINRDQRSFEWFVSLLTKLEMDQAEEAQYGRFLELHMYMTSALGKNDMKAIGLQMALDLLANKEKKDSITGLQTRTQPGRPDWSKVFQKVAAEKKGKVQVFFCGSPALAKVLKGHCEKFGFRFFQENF

Active and inactive are the calls of the source. Unless noted, the rule behind the calls is not given here.

With `CCCc1cc2c(n1CCO)C(C)C1CN(C(=O)c3ccccc3)C(C)(C(=O)OC)C21` (stereo not given), the composite z-score is 0.559 in experiment [1]; 1.04 in experiment [6]; 0.414 in experiment [7]; 0.726 in experiment [8]; 1.02 in experiment [9]; -0.898 in [10]. In experiment [12], this molecule registered a composite z-score of 0.549. Besides, the z-score in experiment [2] was -0.938 (inactive); in experiment [3], 0.251 (inactive); in experiment [4] it was 1.74 (inactive); in experiment [5], 0.444 (inactive); in [11], -1.14 (inactive); in [13], 2.33 (inactive). Further, the z-score in experiment [14] is 0.196 (inactive); in experiment [15] it was 0.101 (inactive); in [16] it was 0.618 (inactive); in [17], -0.199; in [18], 0.0961 (inactive); in experiment [19] it was -2.55 (inactive). This molecule also returned a z-score in experiment [20] of -2.35.

For the molecule `CN1CCC(c2ccc(CO)cc2)=CC1c1cccs1` (stereo not given), the composite z-score in experiment [1] was -0.113; in [6], -0.511; in experiment [7], -0.154; in [8] it was 0.175; in experiment [9], 0.367; in experiment [10], 1.7. In experiment [12], this molecule gave a composite z-score of -0.0111. Moreover, the z-score is -1.33 (inactive) in [2]; 0.196 (inactive) in [3]; 2.8 (inactive) in [4]; 0.158 (inactive) in experiment [5]; -0.0115 (inactive) in experiment [11]; 5.23 (inactive) in experiment [13]. Further, the z-score is 0.366 (inactive) in experiment [14]; 0.377 (inactive) in experiment [15]; 0.528 (inactive) in [16]; -0.594 in [17]; -0.822 (inactive) in experiment [18]; -1.01 (inactive) in experiment [19]. This molecule displayed a z-score in experiment [20] of -1.21.

In the case of `C=C(CC1(C(C)NP(=O)(c2ccccc2)c2ccccc2)CC1)c1ccccc1` (stereo not given), the composite z-score in experiment [1] is 0.41; in experiment [6], 0.416; in experiment [7], 0.122; in [8] it was -1.03; in experiment [9], 0.0087; in experiment [10], 0.0881. Besides, in [12], the composite z-score is 0.603. Besides, the z-score in experiment [2] is -2.48 (inactive); in experiment [3], -0.917 (inactive); in experiment [4] it was 0.0109 (inactive); in [5], 1.49 (inactive); in experiment [11] it was -1.67 (inactive); in experiment [13] it was 2.42 (inactive). Besides, the z-score is 0.809 (inactive) in experiment [14]; 0.512 (inactive) in [15]; 1.03 (inactive) in experiment [16]; 0.984 in experiment [17]; -0.412 (inactive) in experiment [18]; -3.69 (inactive) in [19]. Also, in experiment [20], the z-score was -3.82.

Regarding `C=C(CC1(CNP(=O)(c2ccccc2)c2ccccc2)CC1)c1ccccc1`, the composite z-score was 0.0774 in experiment [1]; -0.0187 in experiment [6]; 0.102 in experiment [7]; -0.27 in [8]; 0.449 in experiment [9]; -1.31 in [10]. Moreover, in experiment [12], the composite z-score was 0.241. Besides, the z-score in [2] is -0.649 (inactive); in experiment [3] it was 0.366 (inactive); in experiment [4] it was -0.182 (inactive); in experiment [5] it was -0.418 (inactive); in experiment [11], -0.822 (inactive); in experiment [13], 1.41 (inactive). Further, the z-score was 0.453 (inactive) in experiment [14]; 1.07 (inactive) in [15]; 0.519 (inactive) in experiment [16]; -0.254 in experiment [17]; -0.335 (inactive) in experiment [18]; -0.4 (inactive) in experiment [19]. In experiment [20], the z-score is -2.42.

Consider `CCOC(=O)[C@H]1CC=C2C(=O)Oc3ccc(Br)cc3[C@@H]21`, for which the composite z-score in [1] is -0.707; in experiment [6], 0.307; in experiment [7], -0.128; in experiment [8] it was 0.0083; in experiment [9] it was 0.127; in experiment [10], -0.968. This molecule also returned a composite z-score in experiment [12] of 0.035. The z-score in experiment [2] was -0.87 (inactive); in [3], -0.301 (inactive); in [4], 0.0331 (inactive); in experiment [5], 34.1 (active); in experiment [11], -0.704 (inactive); in experiment [13], 1.79 (inactive). Further, the z-score in experiment [14] was 1.03 (inactive); in [15], -0.0107 (inactive); in experiment [16], 0.756 (inactive); in [17], -0.747; in [18] it was -0.0356 (inactive); in [19], -1.75 (inactive). Also, the z-score in experiment [20] was -0.445.

Regarding `C[C@@H]1OC=C2[C@@H](O)[C@H]3O[C@H]3C(=O)[C@]23[C@H]1[C@H]1C2=C([C@@H](O)[C@H]4O[C@H]4C2=O)[C@@H]3O[C@@H]1C`, the composite z-score in experiment [1] was -0.0894; in [6], -0.0542; in [7], -0.206; in experiment [8], 0.924; in experiment [9], 0.419; in experiment [10], 0.881. This molecule had a composite z-score in experiment [12] of -0.27. Also, the z-score in experiment [2] is 0.612 (inactive); in experiment [3], 0.389 (inactive); in experiment [4], 1.01 (inactive); in [5], 1.04 (inactive); in experiment [11], -0.418 (inactive); in experiment [13] it was -0.531 (inactive). Also, the z-score in experiment [14] is 0.407 (inactive); in experiment [15], -0.655 (inactive); in experiment [16] it was 0.0502 (inactive); in [17] it was 0.0176; in [18], 1.2 (inactive); in experiment [19] it was 0.214 (inactive). The molecule further showed a z-score in experiment [20] of -0.31.

Consider `CCc1cc2c(nc1CC)CCN(CCC(C)=NOC)C2`, for which the composite z-score was 0.148 in experiment [1]; 0.496 in experiment [6]; -0.0645 in experiment [7]; 1.23 in [8]; 1.57 in [9]; 1.05 in experiment [10]. In experiment [12], this molecule had a composite z-score of 0.393. Moreover, the z-score in experiment [2] is -0.295 (inactive); in [3], -1.01 (inactive); in [4], 1.82 (inactive); in experiment [5], -0.26 (inactive); in [11], -1.88 (inactive); in experiment [13] it was 1.69 (inactive). The z-score is 1.29 (inactive) in experiment [14]; 0.194 (inactive) in experiment [15]; 0.612 (inactive) in experiment [16]; 0.481 in [17]; -0.0413 (inactive) in [18]; -1.48 (inactive) in experiment [19]. Moreover, in [20], the z-score is 1.13.

On to `COC(=O)[C@H]1[C@@H](O)[C@@]2(O)c3c(OC)cc(OC)cc3O[C@@]2(c2ccc(OC)cc2)[C@@H]1c1ccccc1`, for which the composite z-score in [1] worked out at 0.226; in experiment [6], 0.442; in experiment [7] it was 0.0054; in [8], 0.0165; in [9], 0.295; in [10], 0.683. The molecule also gave a composite z-score in [12] of -0.19. In addition, the z-score was -4.75 (inactive) in [2]; -0.638 (inactive) in experiment [3]; 1.82 (inactive) in experiment [4]; 1.43 (inactive) in experiment [5]; 0.662 (inactive) in [11]; 0.253 (inactive) in experiment [13]. The z-score in experiment [14] was 0.0987 (inactive); in experiment [15], -0.15 (inactive); in experiment [16], -0.219 (inactive); in experiment [17] it was -1.37; in [18], 0.0111 (inactive); in [19], -0.0152 (inactive). Further, in [20], the z-score was 0.219.

For the origin of these results see PubChem BioAssay.
